Data on 36 compounds can be found in PubChem BioAssay.

SMILES strings stand for the structures. Values without a mark were called inactive. Calls of active or inactive are those of the source.

In this assay the target is Dihydroorotate dehydrogenase (quinone), mitochondrial (Plasmodium falciparum (isolate 3D7)) (UniProt Q08210). The assay is described as follows: PfDHODH enzyme inhibitors, primary screen, biochemical, C-terminal His tag, absorbance 600 nm (AID 1175).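 Note: recombinant parasite enzyme with a five histidine tag at its C terminus; test concentration not given here.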 Particulars: DCIP absorbance 600 nm, higher = more signal, called active from +8 up or from −8 down.
Sequence of Dihydroorotate dehydrogenase (quinone), mitochondrial (Plasmodium falciparum (isolate 3D7)) (Q08210 whole entry, looked up): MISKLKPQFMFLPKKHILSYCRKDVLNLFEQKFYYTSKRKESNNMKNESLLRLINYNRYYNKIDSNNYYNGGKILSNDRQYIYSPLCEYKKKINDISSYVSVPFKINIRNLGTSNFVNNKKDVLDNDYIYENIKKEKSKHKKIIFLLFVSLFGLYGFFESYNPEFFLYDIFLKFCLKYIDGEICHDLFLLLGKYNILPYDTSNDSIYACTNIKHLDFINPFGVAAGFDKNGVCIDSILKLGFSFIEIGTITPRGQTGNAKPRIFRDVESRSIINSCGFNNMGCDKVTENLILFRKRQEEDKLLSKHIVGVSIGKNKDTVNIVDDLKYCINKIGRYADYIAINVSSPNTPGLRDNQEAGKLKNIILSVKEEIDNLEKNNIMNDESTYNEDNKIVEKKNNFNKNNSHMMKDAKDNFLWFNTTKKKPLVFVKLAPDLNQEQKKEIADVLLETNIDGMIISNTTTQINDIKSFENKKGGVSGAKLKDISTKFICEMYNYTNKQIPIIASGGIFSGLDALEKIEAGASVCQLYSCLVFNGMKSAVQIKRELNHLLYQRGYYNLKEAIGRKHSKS
As to `N#Cc1ccc(NN2C(C(O)c3ccccc3)C=CC3C(=O)N(c4ccccc4)C(=O)C32)cc1` (stereo unspecified), the composite z-score is -0.804.
As for `O=C(NCc1ccccc1)[C@]1(Cc2ccccc2)N=C(c2ccc(OCCCO)cc2)O[C@@H]1c1ccccc1`, the figure is 1.8.
As for `CC(C)CCC[C@@H](C)[C@H]1CC[C@@]2(C)C3=C(CC[C@]12C)[C@@]1(C)CC[C@H](OC(=O)C(C)(C)C)C(C)(C)C1CC3` (stereo partly specified), the figure is -2.48; as for `NC(=O)NCC#Cc1ccc2c(c1)[C@]1(C(=O)N2)[C@H](c2ccc(OCCO)cc2)N2[C@H](c3ccccc3)[C@H](c3ccccc3)OC(=O)[C@H]2[C@@H]1C(=O)N1CCCCCCC1`, 0.769; as for `[N-]=[N+]=Nc1ccccc1[C@H]1OC(c2ccc(OCCCO)cc2)=N[C@@]1(Cc1ccccc1)C(=O)NCc1ccccc1`, 0.928.
For `COCCOC(=O)N1C(=O)[C@@]2(c3cc(C#CCC(C(=O)OC)C(=O)OC)ccc31)[C@H](C(=O)N1CCCCCCC1)[C@H]1C(=O)O[C@H](c3ccccc3)[C@H](c3ccccc3)N1[C@@H]2c1ccc(O)cc1`, the composite z-score was 1.49.
Regarding `C=CC[C@]1(C(=O)NCC(O)CO)N=C(c2ccc(OCCCO)cc2)O[C@H]1c1ccccc1N=[N+]=[N-]` (stereo partly specified), the composite z-score was 1.13.
As to `O=C(Nc1cc(Br)ccc1C(=O)NCc1cccc(O)c1)c1ccccc1`, the composite z-score was 0.591.
Regarding `CC1CC/C=C\[C@H]2OC34C=CCN(c5ccc(Cl)cc5)C(=O)[C@H]3N(C(CO)C(C)C)C(=O)[C@]4(C)C2C(=O)O1` (stereo partly specified), the composite z-score is -2.37.
As to `CC1=C2[C@@H](CCc3ccccc3)OB(O)C[C@@H]2[C@@H]2C(=O)C=CC(=O)[C@@H]2C1`, the composite z-score is -3.6.
As to `[N-]=[N+]=NCc1ccccc1C[C@]1(C(=O)NCCN2CCOCC2)COC(c2ccc(OCCCO)cc2)=N1`, the composite z-score is 0.456.
For the compound `COc1ccc(CCNC(=O)[C@@H]2c3ccccc3C(=O)N(Cc3ccccc3)[C@H]2c2ccc(CO)cc2)cc1`, the composite z-score is -0.489.
In the case of `C=CC[C@@]1(C(=O)NCC(O)CO)N=C(c2ccc(OCCCO)cc2)O[C@@H]1c1ccccc1` (stereo partly specified), the composite z-score was 0.358.
As for `CO[C@H]1O[C@H](CO)[C@@H](OC(=O)Nc2cccc(F)c2)[C@H](OC(=O)Nc2ccc3c(c2)OCO3)[C@H]1OC(=O)Nc1ccc2c(c1)OCO2`, the figure is -0.222; as for `COc1ccc(C#Cc2ccc3c(c2)[C@]2(C(=O)N3)[C@H](c3ccc(OCCO)cc3)N3[C@H](c4ccccc4)[C@H](c4ccccc4)OC(=O)[C@H]3[C@@H]2C(=O)N2CCN(c3ncccn3)CC2)cc1`, -1.7; as for `COCC(=C=CC[C@@H](O)c1ccccc1OCCO)C[C@@H](O)c1ccccn1`, -10.8 (active).
With `CCCN1C(=O)[C@@]2(Cc3ccccc3)N=C(c3ccc(OCCCO)cc3)O[C@H]2c2ccccc21` the figure was -0.319; with `NC(=O)NCC#Cc1ccc2c(c1)[C@]1(C(=O)N2)[C@H](c2ccc(OCCO)cc2)N2[C@H](c3ccccc3)[C@H](c3ccccc3)OC(=O)[C@H]2[C@@H]1C(=O)N1CCN(c2ncccn2)CC1`, -0.858.
As for `C=CCC(OC(C)=O)[C@@H]1[C@@H](N(Cc2cccc3ccccc23)C(=O)c2ccc(C)cc2)c2cc(OCCCO)ccc2N1C(=O)c1ccc2ccccc2c1` (stereo partly specified), the figure is -1.86; as for `COc1ccc([Si](C)(C)[C@@H]2[C@@H](CC(=O)N(CCO)Cc3ccccc3)O[C@]3(C(=O)N(Cc4ccc(N5CCOC5=O)cc4)c4ccccc43)[C@H]2C)cc1`, -0.0014.
As for `COc1ccccc1CN1C(=O)c2ccccc2[C@](Cc2ccccc2I)(C(=O)NCCN2CCOCC2)[C@@H]1c1ccc(CO)cc1`, the composite z-score was -1.1.
In the case of `CN(C)CCCN1C(=O)[C@@]2(Cc3ccccc31)c1ccccc1C(=O)N(Cc1ccccc1)[C@H]2c1ccc(CO)cc1`, the composite z-score was -6.03.
As for `Cc1ccc(S[C@]2(C(=O)O)CC(=O)N(Cc3ccccc3C(F)(F)F)[C@@H]2c2ccc(CO)cc2)cc1`, the figure is 0.52; as for `CCOC(=O)C1=CC[C@@H](c2ccccc2)N(S(=O)(=O)c2ccc(C)cc2)[C@H]1C=C(C)C`, 0.274; as for `COCCOC(=O)N1C(=O)[C@@]2(c3cc(C#CCNC(N)=O)ccc31)[C@H](C(=O)N1CCCCCCC1)[C@H]1C(=O)O[C@H](c3ccccc3)[C@H](c3ccccc3)N1[C@@H]2c1ccc(OCCO)cc1`, -0.0134.
With `CC(C)CNC(=O)[C@@]1(C)c2ccccc2C(=O)N(Cc2ccccc2)[C@H]1c1ccc(CO)cc1` the figure was -0.362; with `C=CCC(OC(C)=O)[C@@H]1[C@@H](N(Cc2ccc(-c3ccccc3)cc2)C(=O)c2cccc3ccccc23)c2cc(OCCCO)ccc2N1C(=O)c1ccc2ccccc2n1` (stereo partly specified), -0.178.
With `COc1ccc([Si](C)(C)[C@@H]2[C@@H](CCO)O[C@]3(C(=O)N(Cc4ccccc4)c4ccc(N5C(=O)COc6ccccc65)cc43)[C@H]2C)cc1` the figure was -0.0636.
Consider `C=C(COC)/C(=C/C[C@@H](OC(=O)c1ccncc1)c1cccc(OCCO)c1)c1cc(C(=O)OC)ccc1OC`, for which the composite z-score was -7.37.
`O=C1NC(=O)C2C1C=CC(C(O)c1ccc3c(c1)OCO3)N2Nc1ccc(Cl)cc1Cl` (stereo unspecified): the composite z-score is -0.703.
On to `[N-]=[N+]=NCc1ccccc1C[C@@]1(C(=O)NCCN2CCOCC2)N=C(c2ccc(OCCCO)cc2)O[C@@H]1c1ccccc1CN=[N+]=[N-]`, for which the composite z-score is 1.06.
As for `C[N+](C)(C)CCCCCCNC(=O)[C@@H]1C[C@@H]2C(=O)NCC(=O)N2[C@@H]1c1ccc(O)cc1`, the figure is -1.45.
For the compound `COC(=O)[C@@]1(Cc2ccccc2N=[N+]=[N-])N=C(c2ccc(OCCCO)cc2)O[C@H]1c1ccccc1`, the composite z-score is 1.66.
For `COCCOC(=O)N1C(=O)[C@@]2(c3cc(C#Cc4ccc(OC)cc4)ccc31)[C@H](C(=O)N1CCc3cc(OC)c(OC)cc3C1)[C@H]1C(=O)O[C@H](c3ccccc3)[C@H](c3ccccc3)N1[C@@H]2c1ccc(OCCO)cc1`, the composite z-score is -0.0739.
As for `O=C1O[C@H](c2ccccc2)[C@H](c2ccccc2)N2[C@H]1[C@@H](C(=O)N1CCCCCCC1)[C@]1(C(=O)Nc3ccc(C#CCCO)cc31)[C@H]2c1ccc(OCCO)cc1`, the figure is 0.521; as for `CCCC[C@H]1OB(O)C[C@H]2C1=C(COc1ccccc1)Cn1c(=O)n(-c3ccccc3)c(=O)n12`, -2.51.
